Compounds with a hit are over-represented: about 7.6% of the library has one in this group of screens.
p53 reactivation = qHTS assay for re-activators of p53 using a Luc reporter | H1299 p53-A138V BP100-luciferase reporter, luminescence, 24 h | Potency, µM (doses to about 92.2 µM), actives largely listed as activators | actives 0.063% (n = 320,000) | AID 504706, 2011; further: nearly all actives have a fitted effect of over 45% in size
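H1299 (p53-null), stable ts p53-A138V + BP100-Luc; 1000 cells/well, Opti-MEM/10% FBS; cpd 4 pt, 1:5; 24 h, 37 deg C, 5% CO2; detection reagent 10 min RT; luminescence.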
Giardia kill = Small Molecules that selectively kill Giardia lamblia: qHTS. Giardia lamblia trophozoite viability. activity change, % at 7.66 µM, hits read low. actives 0.15% (n = 340,000). AID 540267, 2011; in the data active means activity change below about -80%; inconclusive means between about -30% and that limit;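 further: parasites exposed to compound for two days anaerobically before the ATP read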
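Each well holds 100 Giardia trophozoites and compound. After two days (48 hrs) at 37 deg C in anaerobic conditions, ATP is quantified by luminescence.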
Gal4-VP16 FLuc = VP16 counterscreen qHTS for inhibitors of ROR gamma transcriptional activity | actives 3.5% (n = 310,000) | Potency, µM (series often up to 53.6 µM), most hits filed as inhibitors | Drosophila S2 Gal4-VP16 UAS-luciferase, luminescence, 20 h;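 further: Gal4-VP16 expression switched on by copper sulfate through the metallothionein promoter; nearly all actives have a fitted effect of over 50% in size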
RORg inh = qHTS for inhibitors of ROR gamma transcriptional activity. Nuclear receptor ROR-gamma (Mus musculus), P51450. Drosophila S2 Gal4-RORgamma UAS-luciferase reporter, 20 h. Potency, µM (top dose mostly 53.6 µM), usual class: inhibitors. actives 5.4% (n = 310,000). AID 2551, 2010; further: nearly all actives have a fitted effect of over 60% in size
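Drosophila Schneider cells stably carrying a metallothionein-driven Gal4 DBD–ROR gamma fusion and a UAS-Photinus luciferase reporter were exposed to compound for 1 hr, then induced with copper sulfate (700 uM final) for 20 hr at ambient temperature before luminescence reading.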
BRCA1 expr up = qHTS Assay to Identify Small Molecule Activators of BRCA1 Expression. MCF7-BRCA1-FFLuc reporter, luminescence, 48 h; response scale: scaled: vehicle 0%, 10 µM genistein 100%. Potency, µM (series often up to 46.1 µM), most hits filed as activators. actives 1.1% (n = 380,000). AID 624202, 2012; further: nearly all actives have a fitted effect of over 80% in size
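Luminescence from a BRCA1-driven firefly luciferase in MCF7 cells was the read-out, taken 15 min after substrate addition following 48 h compound exposure at 37 °C. Data were normalized to a 10 microM genistein control and DMSO vehicle.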
ELG1 repair inh = qHTS screen for small molecules that inhibit ELG1-dependent DNA repair in human embryonic kidney (HEK293T) cells expressing luciferase-tagged ELG1. HEK293T ELG1-luciferase reporter, luminescence, 16 h; DNA damage induced by 5-fluorouridine. Potency, µM (top dose mostly 46.1 µM), most hits filed as inhibitors. actives 2.3% (n = 330,000). AID 504467, 2011; further: nearly all actives have a fitted effect of over 55% in size
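5-Fluorouridine DNA damage + compound/DMSO, 2,000 cells/well, 16 h, 37 °C/5% CO2. ONE-Glo, 30 min RT, luminescence. Readout = decrease in reporter signal.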
ELG1 FLuc counter = qHTS screen for small molecules that inhibit ELG1-dependent DNA repair: Hit Confirmation in Cell-Based Luciferin Assay. shares compounds with ELG1 repair inh. cell-free firefly luciferase luminescence counter-screen, ViewLux. Potency, µM (top dose mostly 46.1 µM), hits mostly inhibitors. actives 3% (n = 350). AID 624247, 2012
ELG1 Luc conf = HTS assay for small molecules that inhibit ELG1-dependent DNA repair in human embryonic kidney (HEK293T) cells expressing luciferase-tagged ELG1: Hit Confirmation; shares compounds with ELG1 repair inh; HEK293T ELG1-luciferase levels, luminescence; cells co-treated with 5-fluorouridine; Potency, µM (top dose mostly 46.1 µM), most hits filed as inhibitors; actives 68% (n = 670); AID 624248, 2012; further: nearly all actives have a fitted effect of over 55% in size
Target sequence (Q96QE3 whole entry, looked up): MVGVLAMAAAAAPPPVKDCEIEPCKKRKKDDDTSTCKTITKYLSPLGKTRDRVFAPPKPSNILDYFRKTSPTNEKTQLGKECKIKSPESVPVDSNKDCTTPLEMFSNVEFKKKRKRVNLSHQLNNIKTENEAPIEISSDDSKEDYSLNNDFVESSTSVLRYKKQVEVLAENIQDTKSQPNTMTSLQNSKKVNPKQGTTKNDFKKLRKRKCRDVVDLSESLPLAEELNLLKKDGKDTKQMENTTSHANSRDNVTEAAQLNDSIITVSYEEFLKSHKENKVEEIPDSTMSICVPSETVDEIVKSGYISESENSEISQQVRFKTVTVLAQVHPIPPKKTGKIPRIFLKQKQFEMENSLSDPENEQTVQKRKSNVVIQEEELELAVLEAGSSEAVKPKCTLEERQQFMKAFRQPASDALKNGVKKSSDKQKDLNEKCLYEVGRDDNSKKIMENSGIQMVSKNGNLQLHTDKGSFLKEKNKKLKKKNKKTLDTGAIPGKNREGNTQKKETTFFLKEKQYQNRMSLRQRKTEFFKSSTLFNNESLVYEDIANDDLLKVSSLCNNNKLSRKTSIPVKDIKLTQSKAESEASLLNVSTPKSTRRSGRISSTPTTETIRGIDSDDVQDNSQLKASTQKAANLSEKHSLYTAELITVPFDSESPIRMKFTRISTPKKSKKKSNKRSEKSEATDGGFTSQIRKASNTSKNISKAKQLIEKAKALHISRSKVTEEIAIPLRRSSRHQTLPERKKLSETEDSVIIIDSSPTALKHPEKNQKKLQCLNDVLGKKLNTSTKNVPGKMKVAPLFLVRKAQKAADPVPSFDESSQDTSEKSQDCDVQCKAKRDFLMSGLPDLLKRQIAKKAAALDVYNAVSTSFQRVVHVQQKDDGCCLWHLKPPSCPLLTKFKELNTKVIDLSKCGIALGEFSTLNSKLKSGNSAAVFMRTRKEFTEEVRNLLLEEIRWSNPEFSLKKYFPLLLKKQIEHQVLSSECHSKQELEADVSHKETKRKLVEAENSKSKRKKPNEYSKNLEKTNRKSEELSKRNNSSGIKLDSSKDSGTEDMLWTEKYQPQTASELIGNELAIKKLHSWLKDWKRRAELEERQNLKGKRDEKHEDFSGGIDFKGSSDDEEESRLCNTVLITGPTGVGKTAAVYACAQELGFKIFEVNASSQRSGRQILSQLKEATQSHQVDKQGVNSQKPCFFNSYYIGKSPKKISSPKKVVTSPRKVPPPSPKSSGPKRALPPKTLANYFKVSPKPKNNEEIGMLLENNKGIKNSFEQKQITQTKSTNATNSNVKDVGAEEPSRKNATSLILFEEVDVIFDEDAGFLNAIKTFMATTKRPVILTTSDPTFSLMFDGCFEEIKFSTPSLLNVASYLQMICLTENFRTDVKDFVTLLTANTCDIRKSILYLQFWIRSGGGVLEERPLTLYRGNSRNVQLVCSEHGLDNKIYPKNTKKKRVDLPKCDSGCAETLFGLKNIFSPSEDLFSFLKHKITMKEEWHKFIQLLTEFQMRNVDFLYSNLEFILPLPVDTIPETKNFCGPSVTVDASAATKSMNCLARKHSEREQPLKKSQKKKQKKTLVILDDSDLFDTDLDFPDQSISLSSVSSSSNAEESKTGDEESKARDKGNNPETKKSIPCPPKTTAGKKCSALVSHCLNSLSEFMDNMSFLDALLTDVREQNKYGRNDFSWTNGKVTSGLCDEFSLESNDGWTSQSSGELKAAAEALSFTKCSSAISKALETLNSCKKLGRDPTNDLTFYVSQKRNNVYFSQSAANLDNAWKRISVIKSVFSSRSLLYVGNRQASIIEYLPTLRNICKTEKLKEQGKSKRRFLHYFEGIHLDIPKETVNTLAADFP
ELG1 MMS Luc = confirmation of human ELG1 repair inhibitors, MMS stimulated | Potency, µM (doses to about 46.1 µM), usual class: inhibitors | actives 53% (n = 670) | HEK293T luciferase-tagged ELG1 level, MMS stimulated | shares compounds with ELG1 repair inh; further: nearly all actives have a fitted effect of over 60% in size
ELG1 5-FU = qHTS screen for small molecules that inhibit ELG1-dependent DNA repair: Hit Confirmation with 5FU Viability. shares compounds with ELG1 repair inh. cell viability with 5-FU, ELG1-dependent repair. Potency, µM (top dose mostly 46.1 µM), hits mostly cytotoxic. 670 tested, under 10 active. AID 624250, 2012;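 further: ELG1-luc HEK293T cells cotreated with 5-fluorouridine at 10 µM final; viability measured 16 h after compound addition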
ELG1 MMS cell = qHTS screen for small molecules that inhibit ELG1-dependent DNA repair: Hit Confirmation with MMS Viability; actives 33% (n = 670); Potency, µM (doses to about 46.1 µM), actives largely listed as cytotoxic; AID 624251, 2012; shares compounds with ELG1 repair inh; Cell viability with MMS, ELG1-dependent DNA repair;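 further: ELG1-luc HEK293T cells co-treated with 10 µM MMS; viability read 16 h after compound addition; nearly all actives have a fitted effect of over 60% in size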
ELG1 unstim viab = qHTS screen for small molecules that inhibit ELG1-dependent DNA repair: Hit Confirmation with Unstimulated Viability Assay. shares compounds with ELG1 repair inh. cell viability counter-screen, unstimulated, luminescence. Potency, µM (top dose mostly 45.9 µM), most hits filed as cytotoxic. actives 8% (n = 900);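 further: compound exposure lasted 16 hours before reading; nearly all actives have a fitted effect of over 55% in size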
FLuc biochem = qHTS screen for small molecules that inhibit ELG1-dependent DNA repair: Hit Confirmation in Biochemical Luciferin Assay; purified firefly luciferase, luminescence counter-screen; actives 10% (n = 350); shares compounds with ELG1 repair inh; Potency, µM (doses to about 57.5 µM), most hits filed as inhibitors
Large screens that a line does not name were inactive (follow-up assays come after a bar, where shown). Unless noted, the call rests on the fitted dose curve; in most records, active means well fitted curve in the direction sought with a large enough effect; inconclusive means small, poorly fitted or top-dose-only effect, or another doubt; inactive means no such curve, though single readings can be large; an effect the other way counts as inactive or inconclusive.

CCOC(=O)C1=C(C)NC(=O)NC1c1ccc(OCC(=O)Nc2ccccc2)c(OC)c1 (stereo not drawn)	none
Cc1cccc(NC(=O)NNC(=O)c2cc3ccccc3cc2O)c1C	none
Cc1cc(C)c(NC(=S)N(CCN(C)C)C(C)c2cccnc2)c(C)c1 (stereo not drawn)	none
COc1ccc(CCN(Cc2cccs2)S(=O)(=O)c2ccc(S(=O)(=O)N3CCCCCC3)cc2)cc1OC	ELG1 repair inh 2.9µM | ELG1 Luc conf inconclusive | ELG1 MMS Luc 4.4µM | ELG1 5-FU inactive | ELG1 MMS cell 7.1µM | ELG1 unstim viab inactive
O=C(CSc1n[nH]c(=O)[nH]c1=O)NC1CCCCC1	none
Cc1cccc(CN2CCN(CCCc3ccccc3)CC2)c1	none (no result: Giardia kill, BRCA1 expr up)
COc1cc(/C=C/c2nc(N)nc(-c3ccccc3O)n2)cc(OC)c1OC	ELG1 repair inh 2.9µM | ELG1 Luc conf 2.2µM | ELG1 MMS Luc 7.1µM | ELG1 5-FU inactive | ELG1 MMS cell inconclusive | ELG1 unstim viab inconclusive
O=C(Nc1ccc(F)cc1)N(CCCN1CCOCC1)Cc1cc2cc3c(cc2[nH]c1=O)OCO3	none | ELG1 FLuc counter inactive | ELG1 Luc conf inconclusive | ELG1 MMS Luc inactive | ELG1 5-FU inactive | ELG1 MMS cell inactive | ELG1 unstim viab inconclusive | FLuc biochem inactive
O=C(Cc1ccc(OCCCc2ccccc2)cc1)NO	BRCA1 expr up inconclusive (no result: p53 reactivation, Giardia kill, Gal4-VP16 FLuc, RORg inh, ELG1 repair inh) | ELG1 unstim viab inactive
O=C(CN1C(=O)c2ccccc2C1=O)NCC(=O)Nc1ccccc1	none (no result: p53 reactivation, Gal4-VP16 FLuc, RORg inh, ELG1 repair inh)
C[C@H](NC(=O)c1nc[nH]c1C(=O)N[C@@H](CCCCN)C(=O)OC(C)(C)C)C(=O)OC(C)(C)C	ELG1 repair inh inconclusive (no result: Gal4-VP16 FLuc, RORg inh)
Cc1ccc(NC(=O)c2ccc(OC(=O)c3cc4ccccc4o3)cc2)cc1	p53 reactivation inconclusive, Gal4-VP16 FLuc inconclusive, BRCA1 expr up 4µM, ELG1 repair inh inconclusive | ELG1 FLuc counter inactive | ELG1 unstim viab inactive | FLuc biochem inconclusive
Fc1ccc(NC(=S)Nc2ccccc2Cl)cc1	RORg inh inconclusive, ELG1 repair inh inconclusive
Cc1ccc(-c2c(C(=O)N/N=C/c3ccc4c(c3)OCO4)nnn2-c2nonc2N)cc1	none
CC1(C)CC(=O)C2=C(C1)N(CCN1CCOCC1)C1=C(C(=O)CC(C)(C)C1)C2c1cccc(F)c1	none
CCc1nnc(NC(=O)CSc2ncnc3scc(-c4ccc(C)cc4)c23)s1	none
Cc1ccc(S(=O)(=O)N2CCCSCC2)cc1	none
Cc1nc2cc(-c3ccccc3)nn2c(N)c1-c1ccccc1	BRCA1 expr up inconclusive, ELG1 repair inh inconclusive (no result: Gal4-VP16 FLuc, RORg inh) | ELG1 FLuc counter inactive | ELG1 unstim viab inactive | FLuc biochem 0.37µM
Cc1cccc(N2C(=O)c3cccc4c(N5CCCCC5)c([N+](=O)[O-])cc(c34)C2=O)c1C	none
Cc1ccc(/C=C/C(=O)Nc2ccc([N+](=O)[O-])cc2)o1	p53 reactivation inconclusive, ELG1 repair inh 1.8µM | ELG1 Luc conf 14µM | ELG1 MMS Luc 22µM | ELG1 5-FU inconclusive | ELG1 MMS cell 25µM | ELG1 unstim viab inconclusive
COc1ccc(S(=O)(=O)Nc2cccc3cccnc23)c([N+](=O)[O-])c1	none (no result: p53 reactivation, Gal4-VP16 FLuc, RORg inh, ELG1 repair inh) | ELG1 unstim viab inconclusive
CCC(C)O (stereo not drawn)	none (no result: p53 reactivation, Giardia kill, BRCA1 expr up, ELG1 repair inh)
CNC(=S)N(CCO)Cc1cc2cc3c(cc2[nH]c1=O)OCO3	none
Cn1c(=O)c2c(nc(CN3CCc4ccccc4C3)n2Cc2ccccc2F)n(C)c1=O	ELG1 repair inh inconclusive | ELG1 Luc conf 8.9µM | ELG1 MMS Luc inactive | ELG1 5-FU inconclusive | ELG1 MMS cell inactive | ELG1 unstim viab inactive
O=C(O)c1cc2nc(-c3cccs3)cc(C(F)(F)F)n2n1	none
Cc1ccc(C(=O)N2CCNC(=O)C2CC(=O)Nc2ccc(F)cc2)cc1C (stereo not drawn)	none
Cc1ccccc1C(=O)NC(=S)NCc1cccnc1	none
CN(C)c1ccc(-c2cc3ccccc3c(=O)o2)cc1	ELG1 repair inh inconclusive (no result: p53 reactivation, Gal4-VP16 FLuc, RORg inh) | ELG1 FLuc counter inactive | ELG1 unstim viab inconclusive | FLuc biochem 0.18µM

Screening results from PubChem.
